Source: PubChem BioAssay (National Center for Advancing Translational Sciences (NCATS))
PINK1 modulator = PINK1 expression modulation; 410,000 compounds, 0.2% hits; PINK1 immunofluorescence, high-content cytometry, 24 h; AID 624263; Potency, µM (doses to about 76.6 µM), usual class: activators; active = well fitted activation curve with a large enough effect; inconclusive = small, poorly fitted or top-dose-only effect; cell line not stated here; also: nearly all actives have a fitted effect of over 65% in size
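Stable cell line treated 24 h with compounds at 5 concentrations (CCCP controls), then fixed and immunostained for PINK1 plus nuclear and cell stains; PINK1 immunofluorescence quantified by laser-scanning microplate cytometry.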
MCF10A rereplic = inducers of DNA re-replication in MCF 10A breast cells. AID 624296. 350,000 compounds, 2.9% hits. Potency, µM (series often up to 46.1 µM), usual class: activators. MCF 10A DNA re-replication, Hoechst nuclear intensity, 48 h; also: nearly all actives have a fitted effect of over 50% in size
KB-3-1 tox = KB-3-1 parental cell cytotoxicity; AID 1347075; 400,000 compounds, 1.4% hits; Potency, µM (series often up to 46.1 µM), usual class: cytotoxic; KB-3-1 viability, CellTiter-Glo ATP luminescence, 72 h; also: nearly all actives have a fitted effect of over 60% in size
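Cells are dispensed, compounds pinned in, plates held at 37 °C for 72 h, then CellTiter-Glo is added and luminescence read after 10 minutes. Cell line: parental KB-3-1 in phenol-red-free DMEM, 10% FBS.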
SW480 rereplic = DNA re-replication induction in SW480 cells. SW480 DNA re-replication, Hoechst DNA content imaging, 48 h. Potency, µM (series often up to 46.1 µM), usual class: activators. 340,000 compounds, 1.8% hits. AID 624297; also: nearly all actives have a fitted effect of over 55% in size
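Image-based read-out: total Hoechst fluorescence of nuclei (405 nm excitation, 500-530 nm emission), with hits raising the fraction of high-intensity nuclei. SW480 colon cells incubated 48 hr with compounds at 37 C.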
KB-V1 cytotox = kills drug-selected multidrug resistant KB-V1 cells; KB-V1 MDR cells viability, CellTiter-Glo, 72 h; Potency, µM (highest dose often 46.1 µM), actives largely listed as cytotoxic; 400,000 compounds, 3.4% hits; AID 1347076; also: nearly all actives have a fitted effect of over 60% in size
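Potencies derive from concentration-effect curves fitted to normalized luminescence (CellTiter-Glo) of KB-V1 cells treated for 72 h at 37 degrees C in phenol-red-free DMEM containing 10% FBS.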
Hits are given with their value; n = inactive; u = inconclusive; x = not tested or not shown. Rows were chosen to be rich in hits. Some 6.7% of all compounds tested hit in one or more screens of this group. Unless noted, calls follow the shape of the dose curve; as a rule, active = well fitted curve in the direction sought with a large enough effect; inconclusive = small, poorly fitted or top-dose-only effect, or another doubt; inactive = no such curve, though single readings can be large; an effect the other way counts as inactive or inconclusive.

SMILES	PINK1 modulator	MCF10A rereplic	KB-3-1 tox	SW480 rereplic	KB-V1 cytotox
CCc1ccc(Nc2nc(N3CCOCC3)nc(N3CCOCC3)n2)cc1	n	n	u	8.2µM	n
COC(=O)CCc1c(C)c(C(=O)c2cc(OC)c(OC)c(OC)c2)c2ccccn12	n	u	n	10.3µM	n
COc1ccc(C)cc1NC(=O)c1nn(-c2ccccc2)cc1OC	u	23µM	u	n	u
CN(/N=C/c1ccc([N+](=O)[O-])o1)c1ccccc1	n	n	n	n	n
O=C(NNc1cc(Cl)cc(Cl)c1)c1sccc1Cl	n	x	x	x	x
O=C(c1ccccc1)N1CCN(CC(O)COCC2CC=CCC2)CC1 (stereo not drawn)	n	n	n	n	9.2µM
N=c1c2c(ncn1Cc1ccco1)Oc1ccc3ccccc3c1C2c1ccccc1 (stereo not drawn)	n	16µM	u	u	7.3µM
CCCC(=O)O[C@]1(C(=O)CCl)[C@@H](C)C[C@H]2[C@@H]3CCC4=CC(=O)C=C[C@]4(C)[C@@]3(F)C(=O)C[C@@]21C	n	u	n	n	13µM
O=C(NCc1cccnc1)c1cc(Sc2cccc(Cl)c2)nc2ccccc12	n	u	u	n	16.4µM
Cc1ccc(-c2nnn(CC(=O)N(c3ccccc3)C(C(=O)NCC3CCCO3)c3ccc(Cl)cc3)n2)cc1 (stereo not drawn)	n	18.4µM	n	n	n
O=C(Nc1ccc(Cc2ccncc2)cc1)c1ccc([N+](=O)[O-])o1	n	3.7µM	u	5.2µM	n
O=C(Nc1ccc(Br)cc1)C1CCN(C(=O)c2ccco2)CC1	n	n	n	n	20.6µM
COc1ccc(OC)c(NCCN2C(=O)c3ccccc3C2=O)c1	n	x	n	x	n
CCCc1nc2ccccc2n1C(C(=O)NC(C)(C)C)C1CC1 (stereo not drawn)	x	x	n	x	n
CN(C)c1ccc(/C=C/C(=O)c2ccccc2)cc1[N+](=O)[O-]	n	n	n	n	n
CC(C)Oc1ccc(C(=O)NC2(C(F)(F)F)NC(=O)N(CCCc3ccccc3)C2=O)cc1 (stereo not drawn)	n	n	u	u	9.2µM
COC(=O)c1cc(=O)n(Cc2cccs2)c(=Nc2ccccc2)s1	n	10µM	n	n	u
Cc1ccc(CN2C(=O)N/C(=C/c3ccc(-c4ccc(C(=O)O)cc4)o3)C2=O)cc1	n	8.2µM	n	4.61µM	n
COCCCn1c(C(=O)NCCN2CCOCC2)cc2c(=O)n3ccccc3nc21	n	n	n	n	n
O=C(Nc1ccc(-c2noc(CCc3ccccc3)n2)cc1)c1cccnc1	n	16.4µM	u	n	16.4µM
CN1CCN(Cc2cc(Cl)c3cccnc3c2OC(=O)c2cccs2)CC1	n	u	u	u	5.8µM
O=C(Cc1sc(-c2ccccc2)nc1-c1ccccc1)Nc1ccccc1	n	u	n	n	n
CCn1nnc(NC(=O)C(C)Oc2ccc(Cl)cc2Cl)n1 (stereo not drawn)	n	n	n	n	18µM
Cc1ccccc1CN1C(=O)[C@@H]2Cc3c([nH]c4ccccc34)C(C)(C)N2C1=O	n	u	u	n	u
CCOC(=O)C(C)Oc1cccc2c(=O)n(CC(=O)NCc3ccco3)ccc12 (stereo not drawn)	n	u	0.73µM	1.3µM	n
SMILES	PINK1 modulator	MCF10A rereplic	KB-3-1 tox	SW480 rereplic	KB-V1 cytotox
Cc1ccc(OCCCSc2nc(-c3ccc(C(C)(C)C)cc3)nc3cc(=O)[nH]n23)cc1C	n	x	n	x	n
Cc1ccc2nc(SCC(=O)c3ccccc3)nc(=O)n2c1	n	n	n	1.8µM	n
COc1ccc(OC)c(NC(=O)CC2SC(=Nc3ccccc3)N(CCc3ccccn3)C2=O)c1 (stereo not drawn)	n	n	n	n	n
COc1cnc(-c2ccccn2)nc1Oc1ccccc1Cl	n	n	n	n	n
CSc1ccc(Cn2c(C)c(C(=O)NCc3cccc(C)c3)sc2=O)cc1	n	x	n	x	9.2µM
CCCn1nc(C(=O)Nc2ccc3c(c2)OCO3)c2ccccc2c1=O	n	n	n	n	u
COc1ccc2cc3cc(C(=O)Nc4cc(OC)c(OC)c(OC)c4)oc3nc2c1	n	n	n	n	n
CC(C)(C)c1ccc(N2C(=O)CSC2c2cccnc2)cc1 (stereo not drawn)	n	2.3µM	n	n	n
O=C1CSC2(C(=O)N(Cc3cccc(F)c3)c3ccccc32)N1c1cccc(C(F)(F)F)c1 (stereo not drawn)	n	x	u	x	13µM
Clc1ccc(/C=C/c2nc3ccccc3[nH]2)cc1	n	u	u	n	n
CCc1ccc(S(=O)(=O)Nc2c(C)n(C)n(-c3ccccc3)c2=O)cc1	n	n	n	n	n
CCc1cccc(C)c1NC(=O)CSc1nnc(CCCOc2ccc(Cl)cc2Cl)n1C	n	n	18.4µM	n	4.61µM
Cc1nn(-c2ccccc2)c(C)c1/C=N/NC(=O)c1cc(-c2ccccc2)n[nH]1	n	u	0.41µM	u	u
CCc1ccc(-n2c(CCC(=O)O)ccc2-c2ccc(F)cc2)cc1	n	x	n	x	n
CC(C)Oc1ccc(F)cc1-c1cc(C(=O)NCc2ccc(C(F)(F)F)cc2)[nH]n1	n	x	n	x	n
Cc1csc(Sc2nc3c(c(=O)[nH]c(=O)n3C)n2CCCc2ccccc2)n1	n	n	u	n	4.1µM
CCc1cc2c(=O)n(CC(C)C)cnc2s1	n	n	n	n	u
Cc1ccc2nc(SCC(=O)c3c(C)[nH]c4ccccc34)[nH]c2c1	n	13µM	n	n	u
CCCNC(=O)C1(C)CCN(Cc2ccc(OCc3ccccc3)cc2)C1 (stereo not drawn)	n	x	n	x	u
COc1ccccc1N(C)S(=O)(=O)c1ccc(C)c(C(=O)NC(C)c2ccccn2)c1 (stereo not drawn)	n	n	n	n	9.2µM
CN1CCN(C(=O)c2ccccc2Nc2ccc(SC(F)F)cc2)CC1	n	n	n	n	n
CCOC(=O)CSC1=C(C#N)C(c2ccccc2OCC)C(C#N)C(=O)N1 (stereo not drawn)	x	u	n	18µM	n
COCc1cc(=O)[nH]c(SCCS(=O)(=O)c2ccc(Cl)cc2Cl)n1	n	16µM	u	n	u
Cc1ccc(OCC(=O)NCCCNC(=O)c2ccc(C)nc2)cc1	n	n	n	n	n
O=C(CNC(=O)c1cccs1)c1ccc(F)cc1	n	23.1µM	n	u	n
SMILES	PINK1 modulator	MCF10A rereplic	KB-3-1 tox	SW480 rereplic	KB-V1 cytotox
O=Nc1c(-c2c(O)[nH]c3cc(Br)ccc23)[nH]c2ccccc12	n	n	u	u	21µM
COc1ccc(S(=O)(=O)N2CCN(C(=O)c3c(C)nn(-c4ccccc4)c3C)CC2)cc1	n	n	n	n	13µM
CCOc1cc(/C=N/N=C(/N)c2nonc2N)cc(Br)c1OCc1ccc(Cl)cc1	n	u	u	u	u
N#Cc1c(SC(C(=O)O)c2ccccc2)nc2c(c1-c1cccs1)CCCC2 (stereo not drawn)	n	n	n	n	n
COc1ccc(NC(=O)C2CCCN2C(=O)NC2CCCCC2)cc1OC (stereo not drawn)	n	n	n	n	n
COc1ccc(-c2ccc(CN3C(C)C(=O)N(Cc4cn(CCC5OCCO5)nn4)CCS3(=O)=O)cc2)cc1 (stereo not drawn)	n	x	n	x	n
COc1cc(-c2ccc(N3C(c4ccsc4)=Cc4ccccc4C3CC(C)=O)cc2)cc(OC)c1OC (stereo not drawn)	n	x	n	x	n
